HPGD block – HPGD (human) dehydrogenase inhibition; purified HPGD, NADH fluorescence kinetic, PGE2 substrate; P15428; hit rate 4.3% among 150,000; Potency, µM, actives largely listed as inhibitors
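20 nM HPGD preincubated 15 min at room temperature with compound in 50 mM Tris-HCl pH 8, 0.01% Tween 20. Started with 1 mM NAD+ and 30 uM prostaglandin E2; NADH fluorescence (360/450 nm) read 5 times over 30-s intervals, last minus first.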
PNC assembly inh – blocks assembly of the perinucleolar compartment; PC3M PTB-GFP, PNC prevalence imaging, 16 h; active compounds read low; hit rate 3.1% among 140,000; activity change (PNC), negative = inhibition, % at 10 µM;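 active means readout at or below -70, meaning at least 70% loss of cells showing the perinucleolar compartment, a nuclear body marking cancer cells; inconclusive means readout between -30 and a set limit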
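Read-out is percentage of cells bearing a perinucleolar compartment, from automated 20x imaging of fixed, Hoechst-stained PC3M PTB-GFP cells. Cells were seeded 4 h, then exposed 16 h to compound (23 nl of library stock) in duplicate plates.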
JMJD2E inh – JMJD2E (human) inhibition. JMJD2E catalytic domain, FDH-coupled NADH fluorescence (FDH is formaldehyde dehydrogenase). Potency, µM (top dose mostly 57.1 µM), hits mostly inhibitors. hit rate 1.6% among 230,000. AID 2147; further: nearly all actives have a fitted effect of over 50% in size
Target sequence (B2RXH2 1-337 limits assumed): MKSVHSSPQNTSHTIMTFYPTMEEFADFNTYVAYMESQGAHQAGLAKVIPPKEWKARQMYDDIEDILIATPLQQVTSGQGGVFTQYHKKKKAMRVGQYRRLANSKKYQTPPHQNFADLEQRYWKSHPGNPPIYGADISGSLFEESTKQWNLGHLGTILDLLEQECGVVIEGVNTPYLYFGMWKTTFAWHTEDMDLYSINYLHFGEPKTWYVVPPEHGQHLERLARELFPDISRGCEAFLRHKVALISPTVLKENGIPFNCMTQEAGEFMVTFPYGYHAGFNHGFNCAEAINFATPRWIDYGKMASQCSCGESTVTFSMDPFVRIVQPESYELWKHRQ
ALDH1A1 block – ALDH1A1 (human) enzyme inhibition | Potency, µM (top dose mostly 75.3 µM), hits mostly inhibitors | P00352 | Purified ALDH1A1, NADH fluorescence, propionaldehyde substrate | hit rate 7.3% among 220,000
Numbers stand for hits; - = inactive; ? = inconclusive; . = not tested or not shown; ! = a repeat was not active; [ ] = another dose, or the depositor's remark. A selection: hits, their analogues and other compounds. The true share with any hit is near 11%. Unless noted, the call rests on the fitted dose curve; in most records, active means well fitted inhibition curve with a large enough effect (not every such curve was filed as active); inconclusive means small, poorly fitted or top-dose-only effect, or another doubt; inactive means no such curve, though single readings can be large or run the other way.

SMILES | HPGD block | PNC assembly inh | JMJD2E inh | ALDH1A1 block
O=C1NC2(CCCCC2)Oc2ccccc21 | - | - | - | 16µM
Nc1ncnc2c1ncn2Cc1ccccc1 | . | . | - | -
CC(CN1C(C)CCCC1C)OC(=O)c1ccc(Cl)cc1Cl (configuration not stated) | . | . | - | -
Cc1cccc(-c2cc(=O)c3cc(Br)ccc3o2)c1 | - | . | - | -
O=C(C/C=N/OCc1ccccc1F)c1cnc(-c2ccc(Cl)cc2)s1 | - | - | - | 22µM
COc1ccc(NC(=O)c2ccc3ccccc3n2)cc1S(=O)(=O)N1CCCCC1 | - | - | - | -
Cc1noc(C)c1CSc1nc2ccccc2c(=O)n1-c1ccccc1 | - | - | - | 4.5µM
O=C(NCc1cccs1)c1ccccc1 | 25µM | - | - | -
O=C(Nc1nc(N2C(=O)c3ccccc3C2=O)n(-c2ccccc2)n1)c1ccc(F)cc1 | - | - | - | 20µM
CCOC(=O)c1cnc(SC)nc1Nc1cccc(F)c1 | - | - | - | -
CCN(CC)c1ccc(/C=C2\C(=O)c3ccc(C(=O)O)cc3C2=O)cc1 | 2.8µM | ? | - | 3.2µM
O=S(=O)(c1ccccc1)N1CCC2(CCN(Cc3ccccc3)CC2)CC1 | - | . | . | -
Cc1ccccc1OCC(=O)NCC(=O)N/N=C/c1ccc(Br)o1 | - | -114 | - | -
CC1CCN(C2=C(NS(=O)(=O)c3ccc(Cl)cc3)C(=O)c3ccccc3C2=O)CC1 | - | - | - | ?
CCN(CC)CC#CCC(OC)(c1ccccc1)c1ccccc1 | . | . | - | -
C(=N\Nc1nc(-c2ccccc2)cs1)/c1ccncc1 | . | . | - | ?
Cc1ccc(C)c(N2CCN(C(=O)CNS(=O)(=O)c3cccs3)CC2)c1 | - | - | - | -
COC(=O)c1ccccc1S(=O)(=O)N1CCc2nc(-c3ccc(OC)cc3C)c3c(c2C1)CO[C@@H](c1ccccc1)C3 | - | . | -[11.4 µM] | 4µM
O=C(CSc1nnnn1-c1ccc2c(c1)OCCO2)N1CCc2ccccc21 | . | ? | - | -
CC(=O)NNc1cc(C)nc(N)n1 | . | . | - | .
COc1ccc2oc(=N)c(C(=O)Nc3ccccc3)cc2c1 | - | -83 | ? | -
CC1(c2nnc(-c3ccc(F)cc3)o2)CC(c2ccccc2)=NO1 (configuration not stated) | . | . | - | .
CN(C)c1nc(SCC(=O)Nc2ccccc2)nc(N2CCOCC2)n1 | . | . | - | 25µM
O=C(NC(=S)NCC1CCCO1)C(c1ccccc1)c1ccccc1 (configuration not stated) | - | - | - | -
CCCCCCCC/C=C\CCCCCCCC(=O)NCCc1ccc(O)c(O)c1 | ? | . | 20µM! | -
SMILES | HPGD block | PNC assembly inh | JMJD2E inh | ALDH1A1 block
NNc1ccc2nnc(C(F)(F)C(F)(F)C(F)(F)F)n2n1 | . | . | - | -
CC(=O)Nc1ccc(-c2csc(NC(C)c3ccccc3)n2)cc1 (configuration not stated) | . | . | - | 18µM
O=c1c(-c2cccc(Cl)c2)nc2cncnc2n1Cc1ccccc1Cl | - | . | . | -
O=C(C1CCC(CNc2c(N3CCCCC3)c(=O)c2=O)CC1)N1CCCCC1 (configuration not stated) | 0.4µM | - | - | -
COc1ccc(N2CCC(CNC(=S)Nc3cccc(C)c3)C2)cc1 (configuration not stated) | - | - | ? | 25µM
Cn1c(=O)c2c(nc(CN3CCN(C(=O)c4ccco4)CC3)n2Cc2ccccc2F)n(C)c1=O | - | - | - | 13µM
O=C(c1ccc(F)cc1F)N1CCN(c2n[nH]c(=O)[nH]c2=O)CC1 | . | . | - | -
COc1cccc(NC(=O)CSc2ccccn2)c1 | 28µM | - | - | 20µM
CC(CCc1ccco1)NC(=O)Cn1ncc2c1-c1ccccc1OC2 (configuration not stated) | - | - | - | 18µM
O=C(CSc1nnc(-c2ccncc2)o1)c1ccc2c(c1)OCCO2 | . | . | - | 0.79µM
Oc1ccc2ccccc2c1C1Nc2cccc3cccc(c23)N1 | - | - | 28µM | ?
O=C(Nc1cc2cccc([N+](=O)[O-])c2oc1=O)c1cccs1 | . | . | - | -
Cc1nc(NC(=O)COC(=O)C(NC(=O)c2ccco2)C(C)C)c(Cl)cc1Cl (configuration not stated) | - | - | - | 25µM
Cc1ccc(S(=O)(=O)N(C)CC(=O)N2CCN(C(=O)c3ccco3)CC2)cc1 | - | - | - | ?
COC(=O)C(NC(=O)c1cccnc1Cl)C(C)C (configuration not stated) | . | . | - | .
CC(NC(=O)C1CCC(CNc2c(N3CCCCC3)c(=O)c2=O)CC1)c1ccccc1 (configuration not stated) | . | . | - | .
c1ccc(NCCCNc2ccccc2)cc1 | - | - | - | 20µM

Screens deposited in PubChem by National Center for Advancing Translational Sciences (NCATS).
